Hits are enriched below; roughly 32% of the tested compounds scored in any of these assays.
PostGolgi ctrl = growth inhibition of yeast control strain, primary screen, counter-screen for post-Golgi transport modulator project; efflux-deficient yeast background strain, growth absorbance A615, 16 h; inhibition, % at 10 µM; hit rate 5% among 98,000
CYP2C19 inh = blockers of cytochrome P450 2C19 activity – biochemical, luminescence, ADME assay, primary screen; AID 778, 2007; hit rate 21% among 96,000; P33261; CYP2C19 Supersomes, luciferin-H EGE luminescence, 30 min; inhibition, % at 5 µM;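 active = CYP2C19 inhibition above a set limit at 5 µM in the primary screen, cut at about 50% in these data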;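 also: plate controls were negative control wells for no effect and 2.5 mM tranylcypromine positive control for full effect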
PostGolgi yeast = phenotypic screen on post-Golgi transport, primary screen; post-Golgi transport phenotypic cell assay; inhibition, % at 10 µM; hit rate 0.9% among 98,000; AID 739, 2007;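 also: yeast cells grown in 1536-well plates; yeast grown about 18 h at 30C before absorbance read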
CYP2C9 act = human CYP2C9 activators, primary screen, biochemical, luminescence. AID 1024, 2008. recombinant CYP2C9, luciferin-H conversion; active compounds read high; factor 1 = untreated enzyme, 0 = blocked. hit rate 1.4% among 96,000. activation factor at 5 µM. Cytochrome P450 2C9 (Homo sapiens), P11712;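 active = activation factor of 2 or more for CYP2C9 at a 5 µM dose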;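 also: 0 = sulfaphenazole-blocked wells and 1 = vehicle-only wells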
Target sequence (P11712 whole entry, looked up): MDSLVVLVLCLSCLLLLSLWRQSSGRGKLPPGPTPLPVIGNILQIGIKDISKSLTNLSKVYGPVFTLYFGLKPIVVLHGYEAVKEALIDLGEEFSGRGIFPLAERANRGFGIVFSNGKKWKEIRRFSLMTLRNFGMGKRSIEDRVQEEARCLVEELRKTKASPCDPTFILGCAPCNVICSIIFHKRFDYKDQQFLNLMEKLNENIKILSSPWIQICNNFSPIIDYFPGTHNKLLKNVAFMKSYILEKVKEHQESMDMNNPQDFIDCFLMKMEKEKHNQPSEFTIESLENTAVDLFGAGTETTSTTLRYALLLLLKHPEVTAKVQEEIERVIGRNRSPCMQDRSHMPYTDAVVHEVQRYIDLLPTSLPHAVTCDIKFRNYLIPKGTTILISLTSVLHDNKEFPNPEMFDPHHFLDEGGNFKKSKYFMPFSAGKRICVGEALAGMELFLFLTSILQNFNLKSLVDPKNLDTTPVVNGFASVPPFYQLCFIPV
CYP2C9 inh = blockers of cytochrome P450 2C9 activity – biochemical, luminescence, ADME assay, primary screen; hit rate 20% among 96,000; AID 777, 2007; P11712; inhibition, % at 5 µM; CYP2C9 Supersomes, luciferin-H conversion;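 active = blocking of liver enzyme CYP2C9 beyond about 50% at 5 µM, limit read from the data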
CYP2C19 act = human CYP2C19 activators, primary screen, biochemical, luminescence. recombinant CYP2C19, luciferin-H EGE luminescence; active compounds read high; 0 = fully inhibited enzyme, 1 = untreated enzyme. activation factor at 5 µM. 96,000 tested, under 10 active;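 active = activation factor of at least 2 at 5 µM in the primary screen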;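 also: 0 = wells with 2.5 mM tranylcypromine and 1 = vehicle-only wells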
* = called active by the depositor; . = no result given. Rule as the data show it, unless noted: active = inhibition above about 30%; inactive = the rest.

SMILES	PostGolgi ctrl	CYP2C19 inh	PostGolgi yeast	CYP2C9 act	CYP2C9 inh	CYP2C19 act
O=C(Nc1ccccc1-c1nnc(SCc2ccccc2Cl)o1)c1ccccc1	5	5	-5	0.4	55*	0.9
CCN(CC)CCCNC(=O)c1cc2c(-c3ccc(Cl)cc3)nn(C)c2s1	4	11	0	0.8	21	0.9
Cc1nn(-c2ccc(F)cc2)c2c1cc(C#N)c1nc3ccccc3n12	4	3	8	1	0	1
c1ccc2nc3c(nc2c1)c1ccccc1n3CCN1CCOCC1	-2	29	5	0.8	21	0.7
O=C(NCc1ccco1)c1cnc2ccccn2c1=O	0	2	0	0.4	55*	1
Cc1cn2c(-c3cccnc3)nnc2s1	3	-10	8	1.1	-14	1.1
COc1cccc(C2C3=C(CC(C)(C)CC3=O)OC(N)=C2[N+](=O)[O-])c1 (stereo not drawn)	12	48	-8	0.9	15	0.5
CCOC(=O)c1[nH]c(C)c(C(=O)OCC(=O)N2CCCCC2C)c1C (stereo not drawn)	5	23	-4	0.3	72*	0.8
O=C(c1ccco1)N1CCC(c2nc(-c3ccccc3Cl)no2)CC1	14	50	5	0.4	57*	0.5
CCCCc1ccc(-c2nc(-c3ccncc3)no2)cc1	-6	84*	3	0.3	67*	0.2
O=C(CSc1nnc2scc(-c3ccccc3)n12)Nc1ccc2c(c1)OCCO2	37*	35	1	0.5	53*	0.6
COc1ccc(OC)c(C2=NOC(C(=O)NCC3CCCO3)C2)c1 (stereo not drawn)	11	34	-10	2.3*	-133	0.7
CCCn1c2ccccc2c2nnc(SCC(=O)Nc3nnc(CC(=O)OCC)s3)nc21	6	95*	-10	0	98*	0.1
Cc1cc(=O)oc2cc(OCC(=O)OCc3nnc(-c4ccccc4)o3)ccc12	8	5	1	1.5	-46	0.9
CCOC(=O)c1ccc(NC(=O)CSc2nnc(-c3ccncc3)n2C)cc1	3	69*	0	0.3	73*	0.3
Nc1nonc1-c1noc(COc2ccccc2Cl)n1	11	86*	-4	0.7	28	0.1
COc1ccc(NC(=O)C(CC(C)C)NC(=O)c2ccccc2C)cn1 (stereo not drawn)	3	54*	-2	0.5	52*	0.5
CCc1nnc(NC(=O)CSc2nnc(Cc3ccccc3)o2)s1	-7	31	14	0.7	30	0.7
Cc1cc(S(=O)(=O)N(Cc2ccccc2)Cc2ccc(N(C)C)cc2)ccc1-n1cnnn1	16	.	3	.	.	.
O=C(CC(c1ccccc1)c1ccccc1O)NCc1ccco1 (stereo not drawn)	3	49	-5	0.5	51*	0.5
Cc1ccc(C2N(c3ccc(F)cc3)C(=O)C3CCCN32)cc1 (stereo not drawn)	11	50*	-18	0.7	32	0.5
Cn1c(SCC(=O)c2ccc(F)cc2)nc2cccnc21	-3	85*	-18	1.1	-15	0.2
CCOC(=O)C1CCN(C(=O)N2CCOCC2)CC1	5	14	2	1	-3	0.9
O=C(NC1CCCC1)C1CCCN1S(=O)(=O)c1cccc2cccnc12 (stereo not drawn)	4	59*	-1	1	4	0.4
COc1ccc(-c2nn(-c3ccccc3)cc2C(=O)n2nnc3ccccc32)cc1	-8	8	-5	1.2	-22	0.9
CC(C)C[C@H](NC(=O)OC(C)(C)C)C(=O)N/N=C/c1ccc2nccnc2c1	-1	-12	5	0.8	21	1.1
CC(C)(O)c1nnn(-c2ccccc2)c1C(F)(F)F	0	75*	17	1.1	-10	0.3
Cn1c(COc2ccccc2)nnc1SCc1nc2ccccc2[nH]1	17	35	1	0.9	6	0.6
OCc1nc2ccccc2n1C/C=C/c1ccccc1	2	92*	1	0.4	60*	0.1
O=C(Cc1coc(-c2ccc(F)cc2)n1)NCc1ccccc1	8	30	3	0.7	30	0.7

High-throughput results: PubChem, several laboratories
